The structures appear in SMILES notation. Among all 16,000 compounds or so, about 160 (1%) were called active. About 8% were inconclusive and are not listed. The sample holds actives, similar compounds and a random draw of the others, so the mix is not that of the screen. Values without a mark were called inactive. Calls follow the shape of the dose curve; as a rule, active = well fitted activation curve with a large enough effect; inconclusive = small, poorly fitted or top-dose-only effect; inactive = no such curve, though single readings can be large or run the other way.
% is scaled to controls: 0 for no effect and ±100 for the full control effect; potency is read from the fitted curve at half-maximal effect.

Rap guanine nucleotide exchange factor 3 (Homo sapiens), sequence (O95398 whole entry, looked up): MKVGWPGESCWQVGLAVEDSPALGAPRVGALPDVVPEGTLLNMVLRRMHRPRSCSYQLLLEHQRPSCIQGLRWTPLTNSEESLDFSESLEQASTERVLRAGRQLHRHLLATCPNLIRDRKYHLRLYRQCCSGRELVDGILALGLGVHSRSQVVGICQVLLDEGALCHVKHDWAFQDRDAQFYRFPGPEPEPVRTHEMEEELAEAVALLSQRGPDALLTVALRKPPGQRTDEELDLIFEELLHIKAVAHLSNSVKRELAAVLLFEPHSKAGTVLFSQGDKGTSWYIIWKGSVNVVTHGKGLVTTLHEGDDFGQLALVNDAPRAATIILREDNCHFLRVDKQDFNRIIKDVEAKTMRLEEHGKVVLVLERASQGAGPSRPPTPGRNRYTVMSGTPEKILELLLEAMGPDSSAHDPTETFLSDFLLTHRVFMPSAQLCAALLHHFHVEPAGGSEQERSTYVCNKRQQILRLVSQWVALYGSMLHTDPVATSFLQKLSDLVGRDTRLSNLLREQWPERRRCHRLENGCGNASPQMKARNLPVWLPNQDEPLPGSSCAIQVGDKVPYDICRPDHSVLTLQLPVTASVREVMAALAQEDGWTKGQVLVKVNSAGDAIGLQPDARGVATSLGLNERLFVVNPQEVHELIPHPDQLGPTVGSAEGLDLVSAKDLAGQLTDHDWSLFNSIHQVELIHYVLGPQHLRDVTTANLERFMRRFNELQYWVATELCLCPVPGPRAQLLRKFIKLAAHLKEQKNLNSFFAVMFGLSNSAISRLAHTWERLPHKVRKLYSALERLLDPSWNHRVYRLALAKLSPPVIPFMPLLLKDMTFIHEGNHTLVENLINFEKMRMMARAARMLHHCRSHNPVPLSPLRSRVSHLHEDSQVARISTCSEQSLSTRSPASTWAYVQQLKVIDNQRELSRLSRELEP

The assay addresses Rap guanine nucleotide exchange factor 3 (Homo sapiens) (UniProt O95398). In words: Validation qHTS for agonist of cAMP-regulated guanine nucleotide exchange factor 3 (EPAC1). Also: nearly all actives have a fitted effect of over 70% in size. The following applies: EPAC1 Rap1b BODIPY-GDP exchange, fluorescence; max response: stronger effect = higher value, percent of cAMP control response. From the text: Assay Provider (PI): Xiaodong Cheng Ph.D.
The University of Texas Medical Branch, […], TX
In multi-cellular eukaryotic organisms, the effects of cAMP are transduced by two ubiquitously-expressed intracellular cAMP receptors, the classic protein kinase A/cAMP-dependent protein kinase (PKA/cAPK) and the more recently discovered exchange protein directly activated by cAMP/cAMP-regulated guanine nucleotide exchange factor (EPAC/cAMP-GEF). Both PKA and EPAC are ubiquitously expressed in all tissues, and an increase in intracellular cAMP levels will lead to the activation of both PKA and EPAC. Therefore, careful dissections of the individual role and relative contribution of EPAC and PKA within the overall cAMP signaling in various model systems are critical for further elucidating the mechanism of cAMP signaling. To date no EPAC-specific antagonists and agonist, as well as isoform-specific agonists have been reported, and developing EPAC-specific pharmacological probes to determine the physiological functions that EPAC play in the overall cAMP-mediated signaling remains a major challenge within the research field. Furthermore, identified regulators of EPAC may lead to new mechanism-based therapeutic strategies specifically targeting the EPAC / cAMP-signaling components as EPAC has been implicated to play important roles in major human pathological conditions such as diabetes, heart disease, and cancer.
This qHTS will be used to screen the Molecular Libraries Small Molecule Repository (MLSMR) as a concentration-titration series using the NCGC unique quantitative screening (qHTS) platform to find activators for EPAC1. In addition, this assay will also be used as a counterscreen for the EPAC2 qHTS. This fluorescent based assay is developed and validated for EPAC1 that measures exchange using EPAC effector Rap1 complex with BODIPY-GDP, a GDP analog with a tethered fluorophores. Activators are identified by monitoring the change in fluorescence signal as the exchanged free BODIPY-GDP has a reduced fluorescence compared to Rap1-bound BODIPY-GDP. Increase in signal (activation) is the desired outcome for the EPAC1 agonist while no activity in this assay is desired for the EPAC2 agonist counterscreen.
[1] de Rooij, J., Zwartkruis, F. J., Verheijen, M. H., Cool, R. H., Nijman, S. M., Wittinghofer, A., and Bos, J.L. (1998) Nature 396, 474-477.
Briefly, three uL of reagents (100 nM EPAC1, 250 nM RAP1B-BODIPY-GDP, 50 uM GDP) were dispensed into a 1536-well Greiner black solid-bottom medium binding assay plate. Controls and test compounds (23 nL) were transferred to the plate via a Kalypsys pin tool equipped with a 1536-pin array. The plates were centrifuged at 1,000 rpm for 15 seconds followed by 5 minute incubation at room temperature. The assay plates were read at 5 minute intervals for 30 minutes in the ViewLux plate reader using 480nm excitation and 540nm emission filters. The results were normalized to the agonist positive control of 6.5 mM cAMP.
As to `O=c1c(-c2cccs2)nc2cnc(Oc3ccccc3)nc2n1-c1ccccc1`, the max response was 26.8%.

Turning to `CCCCC[C@H]1CN(C2CCCCC2)C(=O)[C@@H]1CC(=O)NCc1ccc(OC)cc1`, the max response was -76.4%.

Turning to `CN(C)c1ccc(/C=c2\[nH]c(=O)/c(=C/c3ccc(N(C)C)cc3)[nH]c2=O)cc1`, the max response was 8.62%.

In the case of `N#CCCn1c(=O)c(-c2cc(F)cc(F)c2)nc2cnc(Oc3ccccc3)nc21`, the max response is 3.54%.

For `CN(Cc1ccco1)c1cc(-c2ccccc2C(F)(F)F)ncn1`, the max response was 17%.

For the compound `Cc1cccc(C)c1NC(=O)NC1=CCCN1C`, the max response is -23.6%.

Turning to `COC(=O)[C@@H]1C[C@H](NC(=O)c2ccccc2C(F)(F)F)CN1Cc1cccc(O)c1`, the max response is -10.1%.

Turning to `O=C1OC(C(O)CO)C(O)=C1O` (centres undefined), the max response was 21.1%.

On to `C[C@@H]1CN(Cc2ccc3c(c2)CN(Cc2ccc(Oc4ncccn4)cc2)CCO3)C[C@H](C)O1`, for which the max response is -1.6%.

Regarding `O=c1c(CCc2ccccc2)nc2cncnc2n1C1CC1`, the max response was 26%.

In the case of `COc1cccc(-c2nc(Nc3ccncc3)c3ccccc3n2)c1`, the Potency is 100 µM (active).

Take `COc1ccccc1CNc1ncncc1-c1cccc(NS(C)(=O)=O)c1`: the max response is -3.54%.

For `COc1cc(C)c(CN2CCc3nnc(C(C)NC(=O)c4cccnc4)n3CC2)cc1C` (centres undefined), the max response is 12.1%.

For `COCC(=O)N1CCC2(CCCN(c3ccccc3)C2)CC1`, the max response was -14.6%.

On to `Cc1noc(C)c1-c1nc(Nc2ccccc2)c2ccccc2n1`, for which the max response was -34.4%.

For the compound `O=C(c1ccncc1)N1CCC2(CCN(Cc3cc(C(F)(F)F)cc(C(F)(F)F)c3)CC2)CC1`, the max response is -125%.

For `CN(Cc1ccco1)c1ncncc1-c1ccoc1`, the max response is 15.3%.

For the compound `CC(=O)N1CCC2(CCCN(c3ncccn3)C2)CC1`, the max response is -18.4%.

As for `CC(C)NC(=O)N1CCC2(CC1)CCN(C(=O)c1cccn1C)CC2`, the max response is -49.6%.

Turning to `COc1ccccc1C(=O)N[C@@H]1c2ccccc2C2(CCN(Cc3nc(C(C)C)cs3)CC2)[C@H]1O`, the max response is 12.9%.

Turning to `COCCn1c(=O)c(-c2cccs2)nc2cnc(N3CCN(C)CC3)nc21`, the max response was 9.88%.

As to `NC(=O)c1sc(-c2ccsc2)cc1N`, the max response is -9.78%.

In the case of `O=c1cc(-c2ccc(O)c(O)c2)oc2cccc(O)c12`, the max response is 8.34%.

As to `COCCNc1ccnc(-c2cccc(NS(C)(=O)=O)c2)n1`, the max response was -9.71%.

With `N[C@@H](C(=O)O)c1ccc(P(=O)(O)O)cc1`, the max response is -5.54%.

Take `Oc1ccc2c(c1)OCC1c3cc4c(cc3OC21)OCO4` (centres undefined): the max response was 5.11%.

As to `Cc1cnc(CNc2ncncc2-c2ccccc2Cl)cn1`, the max response is 13%.

`OCC1CCCN(c2nc3cc4c(cc3cc2CNCc2cccs2)OCO4)C1` (centres undefined): the max response is -2.38%.

With `O=S1(=O)CCO[C@H]2Cc3ccccc3[C@H]2N1Cc1ccccc1`, the max response was 7.53%.

As to `Cc1ccc(/C(=C/CN2CCCC2)c2ccccn2)cc1`, the max response is -20.9%.

In the case of `CCCCCCCC/C=C\CCCCCCCC(=O)OC[C@H](CO)OC(C)=O`, the max response was -42.9%.

Take `O=C(CCN1Cc2ccccc2OC(c2ccccc2)C1)N[C@@H]1CS(=O)(=O)C[C@H]1O` (some centres undefined): the max response was 0.897%.

Regarding `O=C(O)CCCCCCCCc1cn(CN2C(=O)c3ccccc3C2=O)nn1`, the max response was 12.5%.

`COc1ccc(C)cc1N1C(=O)[C@@H]2C[C@H]1CN2Cc1cccc(OC)c1O`: the max response is -2.66%.

The values are drawn from PubChem BioAssay AID1645883 (National Center for Advancing Translational Sciences (NCATS), 2021).
